Results: the supplement of paper PMC6992640
± gives the standard deviation of the averaged measurements.

Tests used:
Test in all cases: cell viability (% of vehicle); higher = less cytotoxic
Conditions in all cases: 10 µM; 72 h
HCI01 = system: HCI01 (cells of a triple-negative basal-like breast cancer xenograft)
HCI03 = system: HCI03 (cells of an ER-positive luminal breast cancer xenograft)
HCI09 = system: HCI09 (cells of a triple-negative luminal androgen receptor type breast cancer xenograft)
HCI11 = system: HCI11 (cells of an ER-positive luminal breast cancer xenograft)
HCI13 = system: HCI13 (cells of an ER-positive luminal breast cancer xenograft)
HCI16 = system: HCI16 (cells of a triple-negative basal-like breast cancer xenograft)
UCD52 = system: UCD52 (cells of a triple-negative basal-like breast cancer xenograft)
WHIM2 = system: WHIM2 (cells of a triple-negative basal-like breast cancer xenograft)
WHIM30 = system: WHIM30 (cells of a triple-negative basal-like breast cancer xenograft)
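Also: PDX cells carrying CMV promoter-driven luciferase, viability read as total photon flux per second by IVIS imaging following D-luciferin, vehicle control 0.1% DMSO.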

Structure (SMILES) | cell viability (HCI01) | cell viability (HCI03) | cell viability (HCI09) | cell viability (HCI11) | cell viability (HCI13) | cell viability (HCI16) | cell viability (UCD52) | cell viability (WHIM2) | cell viability (WHIM30)
COc1ccc2[n-]c(S(=O)Cc3ncc(C)c(OC)c3C)nc2c1.COc1ccc2[n-]c(S(=O)Cc3ncc(C)c(OC)c3C)nc2c1.[Mg+2] (stereo unspecified) [Esomeprazole Magnesium] | 77 ± 60 | 143 | 84.6 ± 31 | 92.6 | 165 ± 18 | 112 | 99.55 ± 0.87 | 94.2 ± 9.3 | 181 ± 29
Cc1c(N(C)C)c(=O)n(-c2ccccc2)n1C [Amidopyrine] | 99.1 ± 16 | 118 | 94.5 ± 19 | 93.2 | 76.33 ± 0.62 | 97.5 | 97.8 ± 7.1 | 117 ± 37 | 122 ± 8.5
CNCC(O)c1cccc(O)c1.Cl (stereo unspecified) [Phenylephrine HCl] | 110 ± 2.1 | 126 | 103 ± 22 | 105 | 78 ± 4.8 | 97.2 | 87.5 ± 4.1 | 86.1 ± 7.8 | 109 ± 7.6
CN(C)CCCC1(c2ccc(F)cc2)OCc2cc(C#N)ccc21.O=C(O)C(=O)O (stereo unspecified) [Escitalopram Oxalate] | 99.8 ± 9.9 | 114 | 97.3 ± 12 | 86.2 | 93.6 ± 18 | 128 | 90.9 ± 5.2 | 87.5 ± 5.9 | 157 ± 21
CC(=O)Oc1cc(C(F)(F)F)ccc1C(=O)O [Triflusal] | 108 ± 22 | 129 | 97 ± 13 | 101 | 107 ± 1.9 | 98.4 | 76 ± 3.1 | 107 ± 17 | 85.4 ± 4.2
Nc1ccn(CC(CO)OCP(=O)(O)O)c(=O)n1.O.O (stereo unspecified) [Cidofovir dihydrate] | 120 ± 9.9 | 136 | 109 ± 42 | 94.7 | 152 ± 12 | 96.8 | 88 ± 0.94 | 97 ± 24 | 81 ± 1.9
Cc1ccc(-n2[nH]c(C)c(NN=C3C=CC=C(c4cccc(C(=O)O)c4)C3=O)c2=O)cc1C.NCCO.NCCO [Eltrombopag Olamine] | 82.7 ± 71 | 79.3 | 26.4 ± 4 | 71 | 43.8 ± 1.1 | 119 | 76.8 ± 6.6 | 36.8 ± 0.9 | 104 ± 17
N#CC1CCCN1C(=O)CNC12CC3CC(CC(O)(C3)C1)C2 (stereo unspecified) [Vildagliptin (LAF-237)] | 118.9 ± 0.29 | 125 | 88.7 ± 16 | 126 | 96.1 ± 17 | 114 | 121 ± 12 | 112 ± 1.5 | 141 ± 20
COc1cc2nc(N3CCN(C(=O)C4CCCO4)CC3)nc(N)c2cc1OC.Cl.O.O (stereo unspecified) [Terazosin HCl] | 137 ± 8 | 116 | 110 ± 19 | 101 | 104 ± 2 | 123 | 85.8 ± 15 | 113 ± 5.9 | 114 ± 12
NC(CSCCCO)C(=O)O (stereo unspecified) [Fudosteine] | 91 ± 9.3 | 103 | 87.1 ± 7.6 | 94.5 | 107 ± 11 | 96.1 | 77.3 ± 4.8 | 112 ± 14 | 91.1 ± 8.5
CCOC(=O)c1ccc(OC(=O)CCCCCN=C(N)N)cc1.CS(=O)(=O)O [Gabexate mesylate] | 170 ± 9.1 | 122 | 98 ± 3.2 | 147 | 96.8 ± 1.2 | 159 | 142 ± 6.2 | 111 ± 10 | 180 ± 27
CC1Cc2ccccc2N1NC(=O)c1ccc(Cl)c(S(N)(=O)=O)c1 (stereo unspecified) [Indapamide] | 98 ± 9.9 | 100 | 94.6 ± 4.7 | 88.8 | 110 ± 14 | 128 | 80.2 ± 1.6 | 107 ± 18 | 105 ± 3.4
CCc1ccc(CCOc2ccc(CC3SC(=O)NC3=O)cc2)nc1.Cl (stereo unspecified) [Pioglitazone HCl] | 119 ± 6.9 | 129 | 93.7 ± 19 | 125 | 126 ± 2 | 102 | 116 ± 11 | 116 ± 13 | 182 ± 40
CC(CCC(=O)O)C1CCC2C3CCC4CC(O)CCC4(C)C3CC(O)C12C (stereo unspecified) [Deoxycholic acid] | 119 ± 25 | 143 | 107 ± 23 | 103 | 107.1 ± 0.2 | 87.1 | 112 ± 3.8 | 104 ± 19 | 91.5 ± 0.73
CCN(Cc1ccncc1)C(=O)C(CO)c1ccccc1 (stereo unspecified) [Tropicamide] | 112 ± 15 | 136 | 106 ± 11 | 101 | 136 ± 23 | 110 | 74.6 ± 14 | 91.4 ± 14 | 98.61 ± 0.95
CC[N+](CC)(CC)CCOc1cccc(OCC[N+](CC)(CC)CC)c1OCC[N+](CC)(CC)CC.[I-].[I-].[I-] [Gallamine Triethiodide] | 107 ± 9.8 | 118 | 94.6 ± 20 | 88.1 | 107 ± 8.3 | 92.6 | 98 ± 6.3 | 118 ± 6.2 | 79.5 ± 6.1
CCNC1CC(C)S(=O)(=O)c2sc(S(N)(=O)=O)cc21.Cl (stereo unspecified) [Dorzolamide HCl] | 100 ± 4.5 | 111 | 96.8 ± 21 | 130 | 121 ± 5.2 | 98.2 | 71.8 ± 5.1 | 105 ± 8.4 | 89.3 ± 6.7
COc1nc(N)nc2c1ncn2C1OC(CO)C(O)C1O (stereo unspecified) [Nelarabine] | 127 ± 20 | 117 | 113 ± 0.87 | 95.9 | 86.3 ± 5.3 | 98.4 | 111 ± 21 | 96.7 ± 21 | 115 ± 17
CCOc1cc(CC(=O)NC(CC(C)C)c2ccccc2N2CCCCC2)ccc1C(=O)O (stereo unspecified) [Repaglinide] | 88 ± 1.1 | 131 | 117 ± 15 | 111 | 80.3 ± 12 | 118 | 80.672 ± 0.07 | 96.8 ± 5.5 | 126 ± 18
